PubChem BioAssay (Tox21)
“And” between values parts separate entries of the source, which are not always exact repeats. Equal values may be shown once. Results filed as inconclusive are left out. Where a call stands in place of a potency, no number is given. The source made the active and inactive calls. Calls come from the whole dose curve; as a rule, active = well fitted curve in the direction sought with a large enough effect in the repeat runs; inconclusive = weak or mixed curves; inactive = no such curve, though single readings can be large; an effect the other way counts as inactive or inconclusive.

Test: Caspase-3/7 induction in CHO-K1 cells by small molecules, qHTS cell viability counter screen (AID 1346979); note: nearly all actives have a fitted effect of over 35% in size; note: potency is the fitted concentration of half-maximal effect
Conditions: CellTiter-Fluor fluorescence, 17 h; series mostly up to 92.4 µM
Procedure, shortened: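 Cells (CHO-K1, wild type) are plated at 1,500 per well and incubated 5hr. Test compounds in DMSO are then pinned in, followed by 16hr at 37C and 5% CO2. Viability is read by CellTiter-Fluor fluorescence after 1hr.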
For `O=C(Nc1ccc2c(O)c(N=Nc3ccc(N=Nc4ccc(S(=O)(=O)O)cc4)cc3)c(S(=O)(=O)O)cc2c1)c1ccccc1`, the Potency was 15.4 µM (active). For `Cc1cc(-c2ccc(N=Nc3cc(S(=O)(=O)O)c4ccccc4c3N)c(C)c2)ccc1N=Nc1cc(S(=O)(=O)O)c2ccccc2c1N`, the Potency was 54.8 µM (active). For `CN1CCC[C@@H]1CCO[C@](C)(c1ccccc1)c1ccc(Cl)cc1`, the Potency was 26.6 µM (active). In the case of `C#C[C@]1(OC(C)=O)CC[C@H]2[C@@H]3CCC4=C[C@@H](OC(C)=O)CC[C@@H]4[C@H]3CC[C@@]21C`, the Potency is reported as 33.5 µM (active). For `C=CC(=O)Nc1cc2c(Nc3ccc(F)c(Cl)c3)ncnc2cc1OCCCN1CCOCC1`, the Potency was 5.96 µM (active). For `CCN1C(=O)c2ccccc2C1Nc1ccc(OCCN2CCCCC2)cc1` (stereo not drawn), the Potency was “inactive”. In the case of `Cc1ccc(O)c(O)c1`, the Potency is reported as 52.9 µM (active). For `C=CCn1c(=O)n(CC=C)c(=O)n(CC=C)c1=O`, the Potency was “inactive”. For `Cc1ccc(O)c(N)c1`, the Potency was 61.2 µM (active). With `C#CC1(O)CC[C@H]2[C@@H]3CCC4=CCCC[C@@H]4[C@H]3CC[C@@]21C` (stereo partly drawn) the Potency was 61.1 µM (active) and 26.6 µM (active). With `CNC(=O)c1ccccc1Sc1ccc2c(/C=C/c3ccccn3)n[nH]c2c1` the Potency was 26.6 µM (active). For `OCCN1CCN(CCCN2c3ccccc3Sc3ccc(C(F)(F)F)cc32)CC1`, the Potency was 29.8 µM (active). With `CN1CCN(Cc2cc(-c3ccc4[nH]c(=O)oc4c3)co2)[C@@H](c2ccc(F)cc2)C1` the Potency was 58.8 µM (active). For `O=C(c1ccc(O)c(O)c1)c1ccc(O)cc1O`, the Potency was 54.4 µM (active). With `CCC(C)n1ncn(-c2ccc(N3CCN(c4ccc(OC[C@H]5CO[C@](Cn6cncn6)(c6ccc(Cl)cc6Cl)O5)cc4)CC3)cc2)c1=O` (stereo partly drawn) the Potency was 5.96 µM (active). With `Cc1cc(C)c(/C=C2\C(=O)Nc3ccccc32)[nH]1` the Potency was “inactive”. With `CC(C)=CCNc1ncnc2c1ncn2[C@@H]1O[C@H](CO)[C@@H](O)[C@H]1O` the Potency was 11.9 µM (active). For `O=C(O)c1cc(N=Nc2ccc([N+](=O)[O-])cc2)ccc1O`, the Potency was 47.7 µM (active). With `CCO[C@@H]1O[C@H](C(COCc2ccccc2)OCc2ccccc2)[C@H](OCc2ccccc2)[C@H]1O` (stereo partly drawn) the Potency was 29.8 µM (active). For `COC(=O)C1=C(C)NC(C)=C(C(=O)OCCN2CCN(C(c3ccccc3)c3ccccc3)CC2)C1c1cccc([N+](=O)[O-])c1` (stereo not drawn), the Potency was 21.1 µM (active). With `CCCCN(CCCC)CC(O)c1cc(Cl)cc2c1-c1ccc(Cl)cc1/C2=C/c1ccc(Cl)cc1` (stereo not drawn) the Potency was 26.6 µM (active). For `Cc1cc(C(C)(C)C)cc(C)c1CC1=NCCN1`, the Potency was “inactive”.

Test: Caspase-3/7 induction in CHO-K1 cells by small molecules, qHTS assay (AID 1346980); note: nearly all actives have a fitted effect of over 15% in size
Conditions: CHO-K1 caspase-3/7 induction, Caspase-Glo luminescence, 17 h; series mostly up to 92.4 µM
Procedure, shortened: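 Wild-type cells were seeded at 1,500 per well and settled 5 hr at 37 C, 5% CO2, then exposed to DMSO-dissolved compounds for 17 hr. Caspase-Glo 3/7 reagent was added, and luminescence was read after 30min at room temperature.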
For `O=c1[nH]c2ccccc2n1CCCN1CCN(C(c2ccccc2)c2ccccc2)CC1`, the Potency was “inactive”. With `O=C(Nc1ccc2c(O)c(N=Nc3ccc(N=Nc4ccc(S(=O)(=O)O)cc4)cc3)c(S(=O)(=O)O)cc2c1)c1ccccc1` the Potency was “inactive”. In the case of `O=S(=O)(O)c1ccccc1/C=C/c1ccc(-c2ccc(/C=C/c3ccccc3S(=O)(=O)O)cc2)cc1`, the Potency is reported as “inactive”. With `CC1(C)[C@@H](O)CC[C@]2(C)[C@H]3C(=O)C=C4[C@@H]5C[C@@](C)(C(=O)O)CC[C@]5(C)CC[C@@]4(C)[C@]3(C)CC[C@@H]12` the Potency was “inactive”. For `O=C1CCc2cc(OCCCCc3nnnn3C3CCCCC3)ccc2N1`, the Potency was “inactive”. With `CCC(CC)(CC(=O)Nc1cccc(/C=C/c2nc(C3CCC3)cs2)c1)C(=O)O` the Potency was “inactive”. In the case of `Cc1cc(-c2ccc(N=Nc3cc(S(=O)(=O)O)c4ccccc4c3N)c(C)c2)ccc1N=Nc1cc(S(=O)(=O)O)c2ccccc2c1N`, the Potency is reported as “inactive”. In the case of `CN1CCC[C@@H]1CCO[C@](C)(c1ccccc1)c1ccc(Cl)cc1`, the Potency is reported as “inactive”. With `C#C[C@]1(OC(C)=O)CC[C@H]2[C@@H]3CCC4=C[C@@H](OC(C)=O)CC[C@@H]4[C@H]3CC[C@@]21C` the Potency was “inactive”. With `C=CC(=O)Nc1cc2c(Nc3ccc(F)c(Cl)c3)ncnc2cc1OCCCN1CCOCC1` the Potency was “inactive”. For `CCN1C(=O)c2ccccc2C1Nc1ccc(OCCN2CCCCC2)cc1` (stereo not drawn), the Potency was “inactive”. With `Cc1ccc(O)c(O)c1` the Potency was “inactive”. For `CCc1oc2ccccc2c1C(=O)c1cc(I)c(O)c(I)c1`, the Potency was “inactive”. With `Nc1cc(Cl)c(O)c(Cl)c1` the Potency was “inactive”. For `C=CCn1c(=O)n(CC=C)c(=O)n(CC=C)c1=O`, the Potency was “inactive”. For `Cc1ccc(O)c(N)c1`, the Potency was “inactive”. For `C#CC1(O)CC[C@H]2[C@@H]3CCC4=CCCC[C@@H]4[C@H]3CC[C@@]21C` (stereo partly drawn), the Potency was “inactive”. For `CNC(=O)c1ccccc1Sc1ccc2c(/C=C/c3ccccn3)n[nH]c2c1`, the Potency was “inactive”. With `Oc1cc(Cl)cc(Cl)c1Cl` the Potency was “inactive”. With `CN1CCCCC1CCN1c2ccccc2Sc2ccc(S(C)=O)cc21` (stereo not drawn) the Potency was “inactive”. In the case of `C#C[C@]1(OC(C)=O)CC[C@H]2[C@@H]3CCC4=C/C(=N/O)CC[C@@H]4[C@H]3CC[C@@]21CC`, the Potency is reported as “inactive”. With `CN1CCN(Cc2cc(-c3ccc4[nH]c(=O)oc4c3)co2)[C@@H](c2ccc(F)cc2)C1` the Potency was “inactive”. For `O=C(c1ccc(O)c(O)c1)c1ccc(O)cc1O`, the Potency was “inactive”. For `CCC(C)n1ncn(-c2ccc(N3CCN(c4ccc(OC[C@H]5CO[C@](Cn6cncn6)(c6ccc(Cl)cc6Cl)O5)cc4)CC3)cc2)c1=O` (stereo partly drawn), the Potency was “inactive”. With `CCOC(=O)c1ccc(C2CCC(NC[C@H](O)COc3ccc(O)c(NS(C)(=O)=O)c3)CC2)cc1` (stereo partly drawn) the Potency was “inactive”. With `CN(C)[C@@H](CCOc1cccc2ccccc12)c1ccccc1` the Potency was “inactive”. For `Cc1cc(C(C#N)c2ccc(Cl)cc2)c(Cl)cc1NC(=O)c1cc(I)cc(I)c1O` (stereo not drawn), the Potency was “inactive”. In the case of `CC(C)=CCNc1ncnc2c1ncn2[C@@H]1O[C@H](CO)[C@@H](O)[C@H]1O`, the Potency is reported as “inactive”. In the case of `O=c1c(O)c(-c2ccc(O)cc2O)oc2cc(O)cc(O)c12`, the Potency is reported as “inactive”. In the case of `O=C(O)c1cc(N=Nc2ccc([N+](=O)[O-])cc2)ccc1O`, the Potency is reported as “inactive”. With `O=C(/C=C/c1ccc(O)c(O)c1)O[C@@H](C(=O)O)[C@@H](OC(=O)/C=C/c1ccc(O)c(O)c1)C(=O)O` the Potency was “inactive”. For `CCO[C@@H]1O[C@H](C(COCc2ccccc2)OCc2ccccc2)[C@H](OCc2ccccc2)[C@H]1O` (stereo partly drawn), the Potency was “inactive”. With `OC12N=C(c3ccccc3)SC1Cc1cc(Cl)ccc12` (stereo not drawn) the Potency was “inactive”. With `CC(C(=O)O)c1ccc2c(c1)[nH]c1ccc(Cl)cc12` (stereo not drawn) the Potency was “inactive”. For `COC(=O)C1=C(C)NC(C)=C(C(=O)OCCN2CCN(C(c3ccccc3)c3ccccc3)CC2)C1c1cccc([N+](=O)[O-])c1` (stereo not drawn), the Potency was “inactive”. For `Cc1cc(C(C)(C)C)cc(C)c1CC1=NCCN1`, the Potency was “inactive”.
